B2AR arrestin = beta2AR (human) beta-arrestin recruitment activity; Potency, µM (highest dose often 46.1 µM), most hits filed as activators; AID 492947; beta-arrestin recruitment to beta2AR, cell-based reporter; 0.02% of 330,000 active; P07550; active = well fitted activation curve with a large enough effect; inconclusive = small, poorly fitted or top-dose-only effect; note: nearly all actives have a fitted effect of over 65% in size
Target sequence (P07550 whole entry, looked up): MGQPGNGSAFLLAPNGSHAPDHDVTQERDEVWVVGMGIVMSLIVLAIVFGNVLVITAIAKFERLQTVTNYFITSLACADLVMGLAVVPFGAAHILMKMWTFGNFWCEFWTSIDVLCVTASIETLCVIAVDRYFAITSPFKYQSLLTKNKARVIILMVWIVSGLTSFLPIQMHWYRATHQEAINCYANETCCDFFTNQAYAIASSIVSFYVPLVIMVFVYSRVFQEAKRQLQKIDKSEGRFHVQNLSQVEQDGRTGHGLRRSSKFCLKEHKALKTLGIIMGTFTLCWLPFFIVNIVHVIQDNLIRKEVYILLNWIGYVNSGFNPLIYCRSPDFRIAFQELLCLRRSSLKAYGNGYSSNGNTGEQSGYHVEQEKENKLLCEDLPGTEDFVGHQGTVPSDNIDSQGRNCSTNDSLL
D2 ag-1 = D2 dopamine receptor (human) agonism; P14416; HEK293 T-REx D2 cells, calcium flux agonist mode; activation, % at 2 µM; 0.53% of 340,000 active; AID 485358;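 active = activation over 3 SD above normal in the single-dose calcium agonist read, cut at about 30% in these data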
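Tetracycline-induced HEK293 Trex cells with D2 receptor force-coupled to calcium signaling, plated overnight at 30 C and loaded with no-wash calcium dye. Calcium flux read kinetically for 180 s after compound addition; responses flag agonists.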
D2 PAM-1 = positive allosteric modulators of human D2 dopamine receptor | HEK293 T-REx D2, calcium flux, EC20 dopamine potentiation | P14416 | 0.34% of 340,000 active | potentiation, % at 10 µM;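 active = potentiation over 3 SD above the plate norm, cut at about 30% in these data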
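Tetracycline-induced HEK293 T-REx cells force-coupled to calcium signalling expressed D2; compounds were pin-added after a 10 s baseline, read kinetically 180 s, then an EC20 dopamine challenge followed with a further 180 s calcium read.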
D2 PAM-2 = human D2 receptor positive allosteric modulation; DiscoveRx D2 beta-arrestin cells, luminescence, 90 min; 100% = 57 uM dopamine signal; P14416; potentiation, % (test concentration not listed); 0.23% of 360,000 active; AID 624464; in the data active = potentiation above about 50%; inconclusive = mostly about 30% to 49%
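PathHunter D2 cells, attached overnight at 37 deg C, received compound in DMSO plus dopamine at EC20 (50 nM final) for 90 min at 37 deg C. Beta-arrestin recruitment was read as luminescence after 1 h with detection reagent at ambient temperature.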
D2 antag = D2 dopamine receptor (human) antagonism. P14416. HEK293 TREx D2 cells, calcium flux, dopamine EC80. inhibition, % at 10 µM. 2% of 340,000 active; in the data active = inhibition above about 30%; inactive = below that, where a call was filed
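Overnight-induced (tetracycline, 30 C) HEK293 T-REx cells carrying force-coupled D2 receive a no-wash calcium dye, then compound, then EC80 dopamine at 180 s; signals are read kinetically throughout.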
D2 ag-2 = agonists of human D2 dopamine receptor (beta-arrestin); 0.084% of 360,000 active; DiscoveRx PathHunter D2 beta-arrestin, luminescence, 90 min; 100% = 57 uM dopamine signal; AID 624465; activation, % (concentration not given with the values); in the data active = activation above about 40%; inconclusive = between about 15% and that limit
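Agonist mode: compounds alone added to overnight-plated D2 PathHunter cells for 90 min at 37 C, with 57 uM final dopamine (EC100) defining full response. Beta-arrestin recruitment detected by chemiluminescent reagent, read after 1 h at ambient temperature.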
Large screens that a line does not name were inactive. Most compounds without a hit are left out; they make up all but 2.4% or so of the library.

CCC(C)NCCCOc1cc(Cl)ccc1Cl (stereo not drawn)	D2 antag 80
COc1ccc(Cc2nc(C)cc(Cl)n2)cc1[N+](=O)[O-]	none
O=C(Nc1ccc(Cl)c([N+](=O)[O-])c1)ONC1=NCCCCC1	D2 PAM-2 54, D2 ag-2 inconclusive (no result: D2 ag-1, D2 PAM-1, D2 antag)
C(=N\N1CCOCC1)/c1cn(-c2ccccc2)nc1-c1ccccc1	none
O=C(c1ccc(C(=O)N2CCCCCC2)cc1)N1CCCCCC1	D2 PAM-1 32
Cc1ccc(NC(=O)N2CCCc3ccccc32)cc1C	none
COc1ccc(CC(=O)NCC2COc3ccccc3O2)cc1 (stereo not drawn)	none
O=C1CCCN1c1ncc(S(=O)(=O)c2ccc([N+](=O)[O-])cc2)s1	D2 PAM-2 54, D2 ag-2 inconclusive
CC(C)N(Cc1cnn(C)c1)C(=O)c1ccc(OC2CCN(Cc3ccccn3)CC2)cc1	none
COC(=O)c1ccccc1-n1c(CCC(=O)O)ccc1-c1ccc(F)cc1	D2 PAM-2 56
Cc1cc2ccc(C)c(C)c2nc1SCC(=O)c1cccs1	D2 antag 60
Cn1c(=O)[nH]c(=O)c2c1nc(N1CCCCCC1)n2CCCSc1nc2ccccc2o1	none
CC1CCN(CCCN2C(=O)C3C(C(=O)Nc4cccc(Cl)c4)C4C=CC3(O4)C2C(=O)NC2CCCCC2)CC1 (stereo not drawn)	none
C=CCN1CCN(Cc2cnc(Cl)s2)CC1	none
Cc1nn(Cc2c(Cl)cccc2Cl)c(C)c1NC(=O)c1cn(-c2ccccc2)nc1-c1ccccc1	none
Cc1cc(NC(=O)CS(=O)(=O)c2ccc(Cl)cc2)no1	D2 PAM-1 44
CN(C)CCN(Cc1cc2cc3c(cc2[nH]c1=O)OCCO3)C(=S)NCC1CCCO1 (stereo not drawn)	D2 antag 41
CCN(CC)CCOC(=O)c1cccc(Br)c1	none
CCOC(=O)c1cccc(NC(=O)CNS(=O)(=O)c2cccs2)c1	D2 PAM-1 44
COc1cc2c3nnc(-c4ccc(F)cc4)c-3cn(Cc3ccc(F)cc3)c2cc1OC	none
Cc1ccc(S(=O)(=O)Oc2ccccc2N2C(=O)C3CC=CCC3C2=O)cc1 (stereo not drawn)	D2 antag 40
CCOC(=O)N1CCN(C(=O)c2c(O)c3cccc4c3n(c2=O)CC4)CC1	D2 PAM-1 37.2
CN1CCc2nc(SCC(=O)Nc3ccc(F)cc3)c(C#N)cc2C1	none (no result: D2 PAM-2, D2 ag-2)
COc1ccc(C(CNC(=O)c2ccc(C)c(S(=O)(=O)Nc3ccccc3OC)c2)N2CCCC2)cc1 (stereo not drawn)	B2AR arrestin inconclusive, D2 antag 48.9
Cc1ccc(C)c(NC(=O)CN(C)C(=O)CN2C(=O)NC3(CCc4ccccc43)C2=O)c1 (stereo not drawn)	none
COc1ccccc1-c1cc(C(=O)NCc2ccccc2)no1	D2 antag 80.6
Cc1cc(C)c(NC(=O)CNC(=O)CN2C(=O)NC3(CCCc4ccccc43)C2=O)c(C)c1 (stereo not drawn)	none
COc1ccccc1NC(=O)CSc1nnc(-c2ccco2)n1N	D2 antag 34
Cc1cc(NC(=O)COC(=O)c2c(C)c(C)c(C)c(C)c2C)no1	none (no result: D2 ag-1, D2 PAM-1, D2 antag)
COc1cccc(OC)c1OCCCN1CCC(Cc2ccccc2)CC1	D2 antag 89
COc1ccc(C(=O)NC2CCCN(Cc3ccccc3F)C2)c(OC)c1OC (stereo not drawn)	none
COc1ccc(NC(=O)C/C(C)=N/NC(=O)c2ccccn2)c(OC)c1	D2 PAM-1 30
O=C(NCCCN1CCOCC1)c1cn(-c2ccccc2)nc1-c1ccc(Br)cc1	none (no result: D2 ag-1, D2 PAM-1, D2 antag)
O=C(O)CSc1nnc(-c2ccncc2)n1Cc1ccccc1	none
